According to PubChem BioAssay (Tox21):
Records with an inconclusive call do not appear. Activity calls are given as the source filed them. Calls follow the shape of the dose curve; as a rule, active = well fitted cell-killing curve with a large enough effect in the repeat runs; inconclusive = weak or mixed curves, or effect the other way; inactive = flat fitted curve, though single readings scatter.

Experiment: cAMP Responsive Elements (CRE) small molecule antagonists, cell-based qHTS assay: qHTS cell viability counter screen (AID 2060913); also: nearly all actives have a fitted effect of over 40% in size
Conditions: CRE-bla HEK293T viability, CellTiter-Glo luminescence, 5 h; series mostly up to 92.4 µM; viability change, negative = cytotoxic: at the top concentration
Outline: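 HEK293T CRE-bla, 2,000 cells/well, 18 h preincubation; cpd in DMSO + NKH477 0.25 uM final, 3 h 37 C/5% CO2; LiveBLAzer 2 h RT, then CellTiter-Glo 30 min RT, luminescence.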
% is scaled to controls: 0 for no effect and ±100 for the full control effect.

SMILES	viability change, negative = cytotoxic	Potency
CC(C)C[C@@H](N)C(=O)O	3.57% [at 18.9 µM] (inactive)	
O=S1(=O)CCCC1	6.02% (inactive)	
CCOc1ccc(NC(C)=O)cc1N	-5.96% (inactive)	
C=CC(C)(CCC=C(C)C)OC(=O)C(C)C (centres undefined)	7.52% (inactive)	
CCOc1ccc(Cc2nccc3cc(OCC)c(OCC)cc23)cc1OCC	-14.5% [at 42.5 µM] (inactive)	
CC(C)(C)c1ccc(OC(=O)c2ccccc2O)cc1	-20.7% (inactive)	
O=S1(=O)N=C(O)c2ccccc21	6.89% [at 42.5 µM] (inactive)	
CC(=O)OCCN(CCOC(C)=O)c1ccc(N=Nc2ccc([N+](=O)[O-])cc2C#N)cc1	1.1% (inactive)	
CCCC1CCC(=O)CC1	-7.61% (inactive)	
CCCCCc1ccco1	6.58% [at 42.5 µM] (inactive)	
C[Si](C)=O	7.47% [at 8.39 µM] (inactive)	
CC(C)(N=C=O)c1cccc(C(C)(C)N=C=O)c1		inactive
CC(=O)/C=C/C1=C(C)CCCC1(C)C		inactive
Cc1ccc(S(=O)(=O)NC(=O)NC2CCCCCCC2)cc1	1.89% [at 42.5 µM] (inactive)	
O=C(O)CCNC(=O)c1ccc(N=Nc2ccc(O)c(C(=O)O)c2)cc1	3.91% [at 42.5 µM] (inactive)	
CCCCCCCCCCC=CC1CC(=O)OC1=O (centres undefined)		inactive
NC(=O)c1ncn([C@@H]2O[C@H](CO)[C@@H](O)[C@H]2O)c1O	-0.689% [at 42.5 µM] (inactive)	
Cc1cccc(Nc2ccccc2C(=O)O)c1C		inactive
Cc1cccc(C)c1O		inactive
O=C(O)[C@@H](O)[C@H](O)[C@H](O)[C@@H](O)C(=O)O	3.14% [at 42.5 µM] (inactive)	
CC(CO)(CO)[N+](=O)[O-]	6.81% (inactive)	
CC(C)NC[C@@H](O)COc1ccc(CC(N)=O)cc1	3.24% [at 42.5 µM] (inactive)	
CCOc1ncc(F)c(=O)[nH]1	0.6% [at 42.5 µM] (inactive)	
CCCCCCCCCCCCc1ccccc1		inactive
